Data from ChEMBL document CHEMBL1961873, “Compounds: GSK PKIS; Assays: Nanosyn kinase panel” (2012).

Key:
[1] = target: Sphingosine kinase 1 (Homo sapiens) (UniProt Q9NYA1); details: at 1 µM;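 note: mean SPHK1 inhibition value reported from the GSK PKIS kinase panel screen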
[2] = target: T1, Sphingosine kinase 2 (Homo sapiens) (UniProt Q9NRA0); details: at 0.1 µM
T1 sequence (whole entry): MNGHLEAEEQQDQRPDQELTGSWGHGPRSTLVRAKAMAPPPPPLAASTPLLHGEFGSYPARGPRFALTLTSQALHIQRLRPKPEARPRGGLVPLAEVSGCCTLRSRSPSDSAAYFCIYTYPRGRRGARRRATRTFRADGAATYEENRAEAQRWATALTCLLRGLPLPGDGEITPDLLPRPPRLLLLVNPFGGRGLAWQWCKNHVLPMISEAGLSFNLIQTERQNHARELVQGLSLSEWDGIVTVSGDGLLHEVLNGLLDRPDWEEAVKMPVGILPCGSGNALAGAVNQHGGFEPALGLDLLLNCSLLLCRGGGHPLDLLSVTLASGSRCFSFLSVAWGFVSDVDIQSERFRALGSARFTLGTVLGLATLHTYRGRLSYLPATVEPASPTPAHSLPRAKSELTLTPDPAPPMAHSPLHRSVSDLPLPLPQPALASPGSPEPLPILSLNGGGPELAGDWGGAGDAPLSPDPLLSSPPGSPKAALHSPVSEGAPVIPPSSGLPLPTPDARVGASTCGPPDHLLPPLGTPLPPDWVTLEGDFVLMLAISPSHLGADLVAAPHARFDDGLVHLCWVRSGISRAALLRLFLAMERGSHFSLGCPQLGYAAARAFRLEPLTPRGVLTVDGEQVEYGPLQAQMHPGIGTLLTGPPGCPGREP

[3] = target: T1, Sphingosine kinase 2 (Homo sapiens); details: at 1 µM
[4] = target: Casein kinase II subunit alpha (Homo sapiens) (UniProt P68400); details: at 0.1 µM
Chain of Casein kinase II subunit alpha (Homo sapiens) (P68400 whole entry, looked up): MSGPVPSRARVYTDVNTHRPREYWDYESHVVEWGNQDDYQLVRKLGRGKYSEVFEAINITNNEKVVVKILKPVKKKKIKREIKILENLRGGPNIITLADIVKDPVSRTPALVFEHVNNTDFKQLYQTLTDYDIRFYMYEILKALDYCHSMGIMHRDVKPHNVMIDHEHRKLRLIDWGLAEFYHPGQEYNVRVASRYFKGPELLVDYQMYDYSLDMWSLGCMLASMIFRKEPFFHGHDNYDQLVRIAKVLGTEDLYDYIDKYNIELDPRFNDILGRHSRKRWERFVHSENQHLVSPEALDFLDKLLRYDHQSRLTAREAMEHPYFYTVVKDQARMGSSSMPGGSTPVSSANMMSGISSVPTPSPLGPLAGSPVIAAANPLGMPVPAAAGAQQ

[5] = target: Casein kinase II subunit alpha (Homo sapiens) (UniProt P68400); details: at 1 µM
[6] = target: T2, Inhibitor of nuclear factor kappa-B kinase subunit alpha (Homo sapiens) (UniProt O15111); details: at 0.1 µM
T2 sequence (whole entry): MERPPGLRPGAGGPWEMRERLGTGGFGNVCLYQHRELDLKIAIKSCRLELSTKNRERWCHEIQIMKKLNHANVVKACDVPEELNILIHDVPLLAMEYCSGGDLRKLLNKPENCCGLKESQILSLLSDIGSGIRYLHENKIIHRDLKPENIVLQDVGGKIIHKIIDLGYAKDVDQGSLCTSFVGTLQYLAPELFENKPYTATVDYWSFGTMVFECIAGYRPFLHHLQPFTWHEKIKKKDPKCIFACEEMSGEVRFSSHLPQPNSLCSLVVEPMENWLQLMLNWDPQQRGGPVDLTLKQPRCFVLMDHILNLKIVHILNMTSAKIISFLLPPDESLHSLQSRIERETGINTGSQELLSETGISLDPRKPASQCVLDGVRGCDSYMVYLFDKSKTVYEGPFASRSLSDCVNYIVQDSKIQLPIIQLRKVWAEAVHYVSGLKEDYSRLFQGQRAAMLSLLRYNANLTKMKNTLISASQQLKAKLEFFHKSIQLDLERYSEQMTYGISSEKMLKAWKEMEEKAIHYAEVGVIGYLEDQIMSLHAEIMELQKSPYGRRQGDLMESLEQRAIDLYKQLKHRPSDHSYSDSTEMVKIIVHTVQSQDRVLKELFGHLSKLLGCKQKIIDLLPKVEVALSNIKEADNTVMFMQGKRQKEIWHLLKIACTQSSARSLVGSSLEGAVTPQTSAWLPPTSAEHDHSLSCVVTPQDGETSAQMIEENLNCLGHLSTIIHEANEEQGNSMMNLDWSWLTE

[7] = target: T2, Inhibitor of nuclear factor kappa-B kinase subunit alpha (Homo sapiens); details: at 1 µM
[8] = target: T3, Inhibitor of nuclear factor kappa-B kinase subunit beta (Homo sapiens) (UniProt O14920); details: at 0.1 µM
T3 sequence (whole entry): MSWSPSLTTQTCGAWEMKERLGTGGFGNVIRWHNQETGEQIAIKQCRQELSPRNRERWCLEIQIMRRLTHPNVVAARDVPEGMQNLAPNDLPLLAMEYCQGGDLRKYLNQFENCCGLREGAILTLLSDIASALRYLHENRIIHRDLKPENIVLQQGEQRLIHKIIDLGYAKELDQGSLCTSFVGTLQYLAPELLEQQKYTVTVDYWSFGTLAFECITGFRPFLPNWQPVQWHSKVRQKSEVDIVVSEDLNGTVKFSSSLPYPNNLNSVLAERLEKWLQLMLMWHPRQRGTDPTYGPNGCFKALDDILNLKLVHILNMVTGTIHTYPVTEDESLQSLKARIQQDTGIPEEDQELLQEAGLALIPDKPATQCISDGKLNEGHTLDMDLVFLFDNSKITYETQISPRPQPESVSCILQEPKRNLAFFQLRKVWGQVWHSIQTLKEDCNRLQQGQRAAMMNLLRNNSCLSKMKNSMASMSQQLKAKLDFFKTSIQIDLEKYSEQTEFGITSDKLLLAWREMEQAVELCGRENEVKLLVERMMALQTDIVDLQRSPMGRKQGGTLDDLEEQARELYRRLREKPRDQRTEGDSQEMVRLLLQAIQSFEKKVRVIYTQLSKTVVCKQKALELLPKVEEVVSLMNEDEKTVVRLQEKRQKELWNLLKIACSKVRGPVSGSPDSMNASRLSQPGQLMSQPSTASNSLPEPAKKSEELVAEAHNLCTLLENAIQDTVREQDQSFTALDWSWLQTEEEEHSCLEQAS

[9] = target: T3, Inhibitor of nuclear factor kappa-B kinase subunit beta (Homo sapiens); details: at 1 µM
[10] = target: T4, Inhibitor of nuclear factor kappa-B kinase subunit epsilon (Homo sapiens) (UniProt Q14164); details: at 0.1 µM
T4 sequence (whole entry): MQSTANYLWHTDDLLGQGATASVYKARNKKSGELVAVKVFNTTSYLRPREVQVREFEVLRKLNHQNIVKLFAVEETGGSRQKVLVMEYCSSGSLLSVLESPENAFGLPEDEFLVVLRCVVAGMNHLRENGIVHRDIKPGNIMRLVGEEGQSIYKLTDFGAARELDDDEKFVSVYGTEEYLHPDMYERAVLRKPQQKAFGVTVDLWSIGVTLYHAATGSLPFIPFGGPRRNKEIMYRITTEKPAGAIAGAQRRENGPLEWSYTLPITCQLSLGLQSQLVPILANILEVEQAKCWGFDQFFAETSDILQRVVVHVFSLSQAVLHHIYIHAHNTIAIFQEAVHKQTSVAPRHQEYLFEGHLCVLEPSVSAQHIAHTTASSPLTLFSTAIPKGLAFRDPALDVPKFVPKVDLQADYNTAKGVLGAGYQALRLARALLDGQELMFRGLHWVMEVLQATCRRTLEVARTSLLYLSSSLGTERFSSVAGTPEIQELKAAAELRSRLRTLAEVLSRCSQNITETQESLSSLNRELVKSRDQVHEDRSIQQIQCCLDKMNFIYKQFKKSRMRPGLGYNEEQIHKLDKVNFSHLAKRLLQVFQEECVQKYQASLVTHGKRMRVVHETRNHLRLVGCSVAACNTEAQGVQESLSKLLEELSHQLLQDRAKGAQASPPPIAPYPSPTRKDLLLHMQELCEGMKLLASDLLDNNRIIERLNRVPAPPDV

[11] = target: T4, Inhibitor of nuclear factor kappa-B kinase subunit epsilon (Homo sapiens); details: at 1 µM
[12] = target: T5, Serine/threonine-protein kinase Nek1 (Homo sapiens) (UniProt Q96PY6); details: at 0.1 µM
T5 sequence (whole entry): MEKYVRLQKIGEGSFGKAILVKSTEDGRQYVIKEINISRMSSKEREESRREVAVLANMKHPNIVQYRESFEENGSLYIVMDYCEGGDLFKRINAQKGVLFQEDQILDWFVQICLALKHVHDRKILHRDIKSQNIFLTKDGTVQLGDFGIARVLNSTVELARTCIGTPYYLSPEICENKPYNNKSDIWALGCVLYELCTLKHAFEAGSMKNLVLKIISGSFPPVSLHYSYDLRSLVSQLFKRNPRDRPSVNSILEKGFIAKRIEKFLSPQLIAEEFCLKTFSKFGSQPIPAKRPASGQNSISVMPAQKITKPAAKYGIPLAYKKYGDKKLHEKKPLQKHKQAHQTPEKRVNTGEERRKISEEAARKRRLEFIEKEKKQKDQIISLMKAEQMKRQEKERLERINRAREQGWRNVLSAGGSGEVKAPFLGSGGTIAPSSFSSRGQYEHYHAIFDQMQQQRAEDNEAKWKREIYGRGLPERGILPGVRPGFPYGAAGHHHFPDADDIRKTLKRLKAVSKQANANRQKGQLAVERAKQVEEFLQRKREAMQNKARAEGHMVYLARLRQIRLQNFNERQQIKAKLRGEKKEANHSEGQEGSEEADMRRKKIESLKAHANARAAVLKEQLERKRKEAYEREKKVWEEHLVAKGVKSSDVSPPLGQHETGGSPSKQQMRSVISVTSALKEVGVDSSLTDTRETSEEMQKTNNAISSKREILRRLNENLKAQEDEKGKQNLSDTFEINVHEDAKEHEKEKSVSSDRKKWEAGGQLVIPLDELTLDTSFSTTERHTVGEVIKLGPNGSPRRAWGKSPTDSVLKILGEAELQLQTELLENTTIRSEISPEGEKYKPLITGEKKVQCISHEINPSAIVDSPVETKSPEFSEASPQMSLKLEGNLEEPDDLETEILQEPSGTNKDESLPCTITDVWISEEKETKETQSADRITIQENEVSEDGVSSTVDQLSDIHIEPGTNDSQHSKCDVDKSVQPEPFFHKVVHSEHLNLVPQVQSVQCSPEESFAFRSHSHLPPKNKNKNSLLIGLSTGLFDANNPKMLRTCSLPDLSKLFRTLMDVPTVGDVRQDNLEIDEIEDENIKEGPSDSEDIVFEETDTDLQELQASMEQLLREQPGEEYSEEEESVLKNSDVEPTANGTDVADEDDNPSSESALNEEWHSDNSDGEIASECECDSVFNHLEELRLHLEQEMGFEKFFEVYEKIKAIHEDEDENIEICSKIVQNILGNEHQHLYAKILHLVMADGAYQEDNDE

[13] = target: T5, Serine/threonine-protein kinase Nek1 (Homo sapiens); details: at 1 µM
[14] = target: T6, Serine/threonine-protein kinase Nek2 (Homo sapiens) (UniProt P51955); details: at 0.1 µM
T6 sequence (whole entry): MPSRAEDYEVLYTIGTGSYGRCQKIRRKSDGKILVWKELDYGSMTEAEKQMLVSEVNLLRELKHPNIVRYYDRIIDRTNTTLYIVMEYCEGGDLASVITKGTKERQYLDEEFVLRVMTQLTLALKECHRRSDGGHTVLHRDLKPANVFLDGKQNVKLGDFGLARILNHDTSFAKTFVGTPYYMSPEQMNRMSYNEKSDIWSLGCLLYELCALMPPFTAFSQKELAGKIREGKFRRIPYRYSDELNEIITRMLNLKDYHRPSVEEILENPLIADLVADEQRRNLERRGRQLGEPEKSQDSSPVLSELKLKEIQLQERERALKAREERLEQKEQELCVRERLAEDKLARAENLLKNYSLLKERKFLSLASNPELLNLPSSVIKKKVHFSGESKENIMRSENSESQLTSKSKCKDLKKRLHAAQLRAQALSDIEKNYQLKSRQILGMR

[15] = target: T6, Serine/threonine-protein kinase Nek2 (Homo sapiens); details: at 1 µM
[16] = target: Serine/threonine-protein kinase Nek6 (Homo sapiens) (UniProt Q9HC98); details: at 0.1 µM
Chain of Serine/threonine-protein kinase Nek6 (Homo sapiens) (Q9HC98 whole entry): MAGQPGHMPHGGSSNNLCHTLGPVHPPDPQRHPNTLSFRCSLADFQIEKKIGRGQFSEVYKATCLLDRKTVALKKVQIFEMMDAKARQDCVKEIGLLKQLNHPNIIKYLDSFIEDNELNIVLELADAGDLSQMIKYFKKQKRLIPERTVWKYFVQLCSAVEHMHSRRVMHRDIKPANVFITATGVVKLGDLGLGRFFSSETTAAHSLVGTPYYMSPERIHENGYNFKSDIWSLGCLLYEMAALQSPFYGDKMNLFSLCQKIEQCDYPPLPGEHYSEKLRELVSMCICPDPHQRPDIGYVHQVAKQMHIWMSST

[17] = target: Serine/threonine-protein kinase Nek6 (Homo sapiens) (UniProt Q9HC98); details: at 1 µM
[18] = target: Serine/threonine-protein kinase Nek7 (Homo sapiens) (UniProt Q8TDX7); details: at 0.1 µM
Chain of Serine/threonine-protein kinase Nek7 (Homo sapiens) (Q8TDX7 whole entry, looked up): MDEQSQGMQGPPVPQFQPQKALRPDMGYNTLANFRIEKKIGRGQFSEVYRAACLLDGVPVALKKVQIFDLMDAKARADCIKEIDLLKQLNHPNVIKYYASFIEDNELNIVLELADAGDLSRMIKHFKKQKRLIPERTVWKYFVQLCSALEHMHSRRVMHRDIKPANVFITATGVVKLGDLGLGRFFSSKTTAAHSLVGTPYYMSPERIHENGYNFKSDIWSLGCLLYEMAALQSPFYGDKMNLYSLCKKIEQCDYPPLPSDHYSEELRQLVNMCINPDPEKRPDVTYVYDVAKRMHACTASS

[19] = target: Serine/threonine-protein kinase Nek7 (Homo sapiens) (UniProt Q8TDX7); details: at 1 µM
[20] = target: T7, Serine/threonine-protein kinase Nek9 (Homo sapiens) (UniProt Q8TD19); details: at 0.1 µM;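 note: reported value is the mean percent inhibition of NEK9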
T7 sequence (whole entry): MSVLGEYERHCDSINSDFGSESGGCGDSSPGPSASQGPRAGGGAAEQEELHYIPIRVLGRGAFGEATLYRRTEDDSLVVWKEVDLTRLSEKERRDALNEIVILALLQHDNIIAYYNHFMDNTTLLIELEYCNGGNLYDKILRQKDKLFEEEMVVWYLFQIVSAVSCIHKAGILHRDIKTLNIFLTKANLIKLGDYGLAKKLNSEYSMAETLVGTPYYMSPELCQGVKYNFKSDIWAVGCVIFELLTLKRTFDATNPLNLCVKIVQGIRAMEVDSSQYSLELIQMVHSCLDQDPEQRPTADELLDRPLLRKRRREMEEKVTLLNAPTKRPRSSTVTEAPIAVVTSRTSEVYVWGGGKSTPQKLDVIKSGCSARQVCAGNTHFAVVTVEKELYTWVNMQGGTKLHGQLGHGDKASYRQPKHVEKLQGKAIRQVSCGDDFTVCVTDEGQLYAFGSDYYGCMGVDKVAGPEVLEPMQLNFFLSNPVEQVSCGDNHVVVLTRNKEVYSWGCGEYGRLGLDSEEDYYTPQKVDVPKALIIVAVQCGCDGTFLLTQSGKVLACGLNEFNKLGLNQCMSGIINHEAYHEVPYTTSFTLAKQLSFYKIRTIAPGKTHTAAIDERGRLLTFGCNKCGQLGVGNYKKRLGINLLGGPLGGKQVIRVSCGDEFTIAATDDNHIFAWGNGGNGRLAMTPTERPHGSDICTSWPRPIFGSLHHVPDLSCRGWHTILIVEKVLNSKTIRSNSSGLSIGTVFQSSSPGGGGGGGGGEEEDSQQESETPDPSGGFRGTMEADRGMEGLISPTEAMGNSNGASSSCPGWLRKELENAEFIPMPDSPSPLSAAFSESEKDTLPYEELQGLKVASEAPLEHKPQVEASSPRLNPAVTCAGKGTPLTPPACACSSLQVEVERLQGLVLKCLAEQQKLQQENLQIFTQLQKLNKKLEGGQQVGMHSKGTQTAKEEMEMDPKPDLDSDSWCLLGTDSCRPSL

Chain of Sphingosine kinase 1 (Homo sapiens) (Q9NYA1 whole entry): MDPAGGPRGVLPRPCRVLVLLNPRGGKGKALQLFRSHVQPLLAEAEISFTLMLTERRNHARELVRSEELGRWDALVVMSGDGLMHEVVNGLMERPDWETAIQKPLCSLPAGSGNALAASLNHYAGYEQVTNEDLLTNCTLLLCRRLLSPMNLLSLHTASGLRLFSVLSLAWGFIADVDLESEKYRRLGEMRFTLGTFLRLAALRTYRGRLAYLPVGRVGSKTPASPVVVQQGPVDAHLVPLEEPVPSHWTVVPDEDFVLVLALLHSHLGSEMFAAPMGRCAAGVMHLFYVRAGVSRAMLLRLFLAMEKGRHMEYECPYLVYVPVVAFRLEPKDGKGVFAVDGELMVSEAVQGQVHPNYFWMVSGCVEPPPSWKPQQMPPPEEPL

`COC(=O)Nc1nc2cc(Oc3cccc(NC(=O)Nc4cc(C(F)(F)F)ccc4F)c3)ccc2[nH]1` gave an inhibition [1] of 2.3%, an inhibition [2] of 0% and an inhibition [3] of 0.65%. For the same compound, the inhibition [4] was -0.44%, the inhibition [5] was -0.84% and the inhibition [6] was -3.67%. It also gave an inhibition [7] of 4.99%, an inhibition [8] of 0.52% and an inhibition [9] of 1.91%. For the same compound, the inhibition [10] was 1.54%, the inhibition [11] was 0.25% and the inhibition [12] was -0.22%. For the same compound, the inhibition [13] was 2.32%, the inhibition [14] was 0.79% and the inhibition [15] was 0.72%. For the same compound, the inhibition [16] was 1.5%, the inhibition [17] was 0.11% and the inhibition [18] was 2.69%. The inhibition [19] was 1.59% and the inhibition [20] was -4.74%.
